Screens (PubChem)
Compounds with a hit are over-represented: about 19% of the library has one in this group of screens.
HT1080-NT tox – qHTS for induction of synthetic lethality in tumor cells producing 2HG: qHTS for the HT-1080-NT fibrosarcoma cell line; HT-1080-NT fibrosarcoma viability, CellTiter-Glo ATP luminescence, 48 h; Potency, µM (highest dose often 46.1 µM), inactives show at the top dose activity, negative = less viability, most hits filed as cytotoxic; 1.6% of 360,000 active; AID 686970, 2013;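 further: NT is the 2HG producing partner of a matched IDH1 knockdown line; potency means the concentration at half of the fitted maximal effect; 0% = DMSO-treated cells and -100% = media-only wells without cells; nearly all actives have a fitted effect of over 55% in size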
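A 48-hour cytotoxicity screen used HT-1080-NT cells plated 2 hours before compound delivery. ATP-based CellTiter-Glo luminescence measured viability, normalized to DMSO and no-cell controls.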
IL1B secr inh – qHTS for Inhibitors of Inflammasome Signaling: IL-1-beta AlphaLISA Primary Screen | activity change, % at 57.5 µM | THP-1 LPS/ATP IL-1B secretion, AlphaLISA, 16 h; stronger effect = lower value | AID 743279, 2014 | 4.7% of 360,000 active; in the data active means activity change below about -50%; inconclusive means mostly about -30% to -49%
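THP-1 cells pretreated 1 hr with compounds (up to 57.5 uM final), then stimulated with LPS (250 ng/mL final) plus ATP (1.25 mM final); secreted IL-1B measured by AlphaLISA after 16 hr, decreased signal indicating inhibition.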
DT40 TDP1 CPT – qHTS for Inhibitors of human tyrosyl-DNA phosphodiesterase 1 (TDP1): qHTS in cells in presence of CPT. Potency, µM (series often up to 46.2 µM), without a hit: at the highest dose activity change, negative = growth inhibition, hits mostly inhibitors. chicken DT40 Tdp1-/-;hTDP1 cells + 20 nM CPT, ATP luminescence, 48 h. 12% of 420,000 active; further: potency means the concentration at half of the fitted maximal effect; nearly all actives have a fitted effect of over 55% in size
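Chicken DT40 Tdp1-/- cells complemented with human TDP1, 400 cells/well, exposed to compounds plus 20 nM camptothecin for at least 48 h at 37 C; viability read as ATP content by CellTiter-Glo luminescence.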
HT1080 IDH1KD tx – qHTS for induction of synthetic lethality in tumor cells producing 2HG: qHTS for the HT-1080-IDH1KD cell line; HT-1080 IDH1 knockdown viability, ATP luminescence, 48 h; Potency, µM (highest dose often 46.1 µM), inactives show top-dose activity, negative = toxicity, most hits filed as cytotoxic; 2% of 360,000 active;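 further: potency means the concentration at half of the fitted maximal effect; 0% = DMSO wells and -100% = cell-free medium wells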
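Viability of IDH1-knockdown HT-1080 fibrosarcoma cells was assessed by CellTiter-Glo after 48 h at 37 °C with titrated compound; concentration-effect curves were classified by fit quality and response size.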
TDP1 cell noCPT – qHTS for Inhibitors of human tyrosyl-DNA phosphodiesterase 1 (TDP1): qHTS in cells in absence of CPT | AID 686978, 2013 | DT40 Tdp1-/- hTDP1 cells, no CPT, ATP luminescence, 48 h | Potency, µM (doses to about 46.2 µM), inactives show at the highest dose activity change, negative = growth inhibition, usual class: inhibitors | 15% of 420,000 active; further: potency means the concentration at half of the fitted maximal effect; nearly all actives have a fitted effect of over 55% in size
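DT40 Tdp1-/-;hTDP1 cells, no CPT (DMSO vehicle only), 400 cells/well; compounds pin-transferred; ≥48 hr, 37 °C; CellTiter-Glo 30 min RT dark, luminescence read.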
* marks the source's active call; other numbers are inactive results; i = inactive; u = inconclusive; x = no result shown. Unless noted, the call rests on the fitted dose curve; in most records, active means well fitted curve in the direction sought with a large enough effect; inconclusive means small, poorly fitted or top-dose-only effect, or another doubt; inactive means no such curve, though single readings can be large; an effect the other way counts as inactive or inconclusive. Unless noted, on the % scale 0 is the no-effect control and ±100 the full control effect.

SMILES	HT1080-NT tox	IL1B secr inh	DT40 TDP1 CPT	HT1080 IDH1KD tx	TDP1 cell noCPT
Clc1ccc(COc2ccccn2)c(Cl)c1	9%	21	-8%	-20%	-10%
CCC(CNC(=O)c1c(C)nn(-c2ccccc2)c1Cl)c1ccccc1 (configuration not stated)	7%	-82*	23µM*	3%	21µM*
COc1cccc(-c2nc(CCl)cs2)c1	-3%	u	21µM*	-4%	u
CN(CC1CCCN(CCc2cccc(C(F)(F)F)c2)C1)C(=O)c1cc2ccccc2o1 (configuration not stated)	-1%	-60*	u	-12%	13µM*
CC(C)n1c(O)c(N=NC(=O)Cn2ccc(C(F)(F)F)n2)c2ccccc21	-2%	0	u	11%	8.2µM*
COC(=O)NC1(C(F)(F)F)C(=O)Nc2c1c(=O)n(C)c(=O)n2C (configuration not stated)	5%	-4	-4%	25%	2%
COCCCN1C(=O)C(CC(=O)NCc2ccco2)CC(C(=O)N(C)C)=C1C (configuration not stated)	1%	23	-6%	-1%	3%
CC12CC(O)C3c4ccc(O)cc4CCC3C1CC/C2=N\O (configuration not stated)	5%	39	-16%	-1%	-14%
O=C(c1cccc(S(=O)(=O)N2CCCc3ccccc32)c1)N1CCN(c2ccccc2)CC1	1%	u	u	u	21µM*
CN(C)S(=O)(=O)c1ccc(NC(=O)CSc2nnnn2C)cc1	15%	-11	6%	17%	13%
O=C(NC12CC3CC(CC(C3)C1)C2)c1cccc(OC(F)F)c1	-22%	u	-1%	-26%	-23%
CC[C@]1(O)CC2CN(CCc3c([nH]c4ccccc34)[C@@](C(=O)OC)(c3cc4c(cc3OC)N(C)[C@H]3[C@@](O)(C(N)=O)[C@H](O)[C@]5(CC)C=CCN6CC[C@]43[C@@H]65)C2)C1 (some centres not stated)	x	x	0.34µM*	x	0.34µM*
c1ccc(-c2noc(CSc3nnnn3-c3ccccc3)n2)cc1	-12%	5	-14%	-8%	u
CC(=O)N(C)c1ccc(NC(=O)Nc2ccc(Cl)cc2)cc1	-2%	-25	u	0%	18µM*
Cc1nc(NC(=O)/C=C/c2ccco2)sc1C	-12%	22	5.2µM*	u	5.8µM*
CC(=O)NC1(c2ccccc2)CCN(CC(=O)N2CCC(C)CC2)CC1	3%	-8	3%	4%	5%
CCc1ccc(C(=O)c2cn(CC(=O)Nc3ccc(Cl)cc3)c3cc4c(cc3c2=O)OCO4)cc1	x	x	15µM*	x	16µM*
CCOC(=O)N1CCN(C(=O)C[C@@H]2C[C@@]3(C(=O)OCC)CCCC=C3N(CCC3=CCCCC3)C2=O)CC1	u	-14	u	u	16µM*
O=C(c1cnccn1)N1CCC[C@@]2(CCN(c3ccncc3)C2)C1	x	x	14%	x	-4%
COc1ccccc1N1CCN(C(=O)c2c3c(nc4ccccc24)C(=O)N(C2CCCCC2)C3)CC1	x	x	13µM*	x	21µM*
Cc1nn(CCC(N)=S)c2nc(-c3cccs3)cc(C(F)(F)F)c12	-12%	-3	u	-25%	u
CCNC(=O)C1(C)CCN(Cc2ccc(C(F)(F)F)cc2)C1 (configuration not stated)	16%	2	u	15%	-16%
CC(C)NC(=O)CCNC(=O)c1ccc(F)cc1	7%	15	-11%	7%	0%
Cc1ccc([N+](=O)[O-])cc1S(=O)(=O)Nc1ccc(N2CCOCC2)cc1	-1%	14	-24%	-9%	u
CCNC(=O)Nc1cc(S(=O)(=O)Nc2ccc(OC)cc2)ccc1N1CCOCC1	-18%	-14	2.3µM*	-13%	0.73µM*
SMILES	HT1080-NT tox	IL1B secr inh	DT40 TDP1 CPT	HT1080 IDH1KD tx	TDP1 cell noCPT
CCCN1CCN(CCCNC(=O)c2cc3c(=O)[nH]c4ccc(C)cc4c3s2)CC1	21µM*	x	u	26µM*	16µM*
O=C(NCCc1ccc2c(c1)OCCO2)c1cccc(S(=O)(=O)N2CCCC2)c1	-1%	15	u	-2%	u
Cc1ccc(C)c(NC(=O)CCN2CCCC(C)C2)c1 (configuration not stated)	9%	1	2%	8%	-21%
CCOc1cc(CNCc2ccccc2)ccc1OCC(=O)NC1CCCCC1	-14%	-6	18µM*	1%	16µM*
Cc1ccc(-c2csc(N3CCN(CCCn4c(C(F)(F)F)nc5ccccc54)CC3)n2)cc1	u	29	21µM*	-8%	15µM*
COc1ccc(/C=N/NC(=O)c2cccnc2)cc1COc1ccc([N+](=O)[O-])c(C)c1	2.6µM*	x	3.7µM*	2.1µM*	4.1µM*
Cc1cc(OCC(=O)Nc2ccccn2)c2c(C)cc(=O)oc2c1	18%	-54*	-25%	5%	u
COc1ccc(CC(N)c2csc(Nc3nncc4ccccc34)n2)cc1 (configuration not stated)	u	0	u	u	18µM*
Cc1ccc(NS(=O)(=O)c2cc([N+](=O)[O-])ccc2NNC(=S)Nc2cccc(Cl)c2)c(C)c1	u	-22	u	u	u
CCOc1ccc(-c2noc(CSc3nnc(-c4ccccc4)n3-c3ccccc3)n2)cc1	x	x	21µM*	x	12µM*
Cc1ccc(-n2c(SCC(=O)NCc3ccccc3)nc3n[nH]c(C)c3c2=N)cc1Cl	x	x	4.1µM*	x	2.3µM*
COc1cccc(/C=C/C(=O)Nc2ccc3c(c2)OCCO3)c1OC	-12%	-78*	18µM*	-13%	u
COCc1cc(=O)[nH]c2cc(NC(=O)c3cccc(OC)c3)c(C)cc12	1%	2	22%	2%	-8%
